# Data as given in PubChem BioAssay (Tox21).
# “And” between values parts separate entries of the source, which are not always exact repeats. Identical values can stand only once. Records with an inconclusive call do not appear. Some compounds were tested as several samples or in several runs, with calls that do not always agree. The source made the active and inactive calls. Unless noted, calls come from the whole dose curve; as a rule, active = well fitted cell-killing curve with a large enough effect in the repeat runs; inconclusive = weak or mixed curves, or effect the other way; inactive = no such curve, though single readings can be large or run the other way.
# Test system: not listed separately
# Test: qHTS assay to identify small molecule agonists of the estrogen receptor alpha (ER-alpha) signaling pathway in the presence of an antagonist - cell viability counter screen (AID 1259386);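 note: cells exposed to compounds for 22 h at 37 °C before the viability read; nearly all actives have a fitted effect of over 30% in size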; note: potency is the fitted concentration of half-maximal effect
# Settings: VM7Luc4E2 viability, CellTiter-Fluor fluorescence, 22 h; series mostly up to 92.4 µM; activity change, negative = cytotoxicity: at the top concentration
# Outline: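 ICI-182,780 at 10.0nM final accompanies the compound titration (15 concentrations, 22hr, 37C) on VM7Luc4E2 cells. The CellTiter-Fluor fluorescence readout runs in the same wells as the luciferase assay.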
# % is set by controls: 0 for no effect and ±100 for the full control effect.
Compound,Potency,"activity change, negative = cytotoxicity"
CCCCC(CC)CN=C(N)NC(N)=NCCCCCCN=C(N)NC(N)=NCC(CC)CCCC (stereo unspecified),23.7 µM (active),
CCCCCCCC[P+](CCCCCCCC)(CCCCCCCC)CCCCCCCC,2.71 µM (active),
CC(C)(C)C(=O)OCOC(=O)C1N2C(=O)CC2S(=O)(=O)C1(C)C (stereo unspecified),,2.65% [at 42.5 µM] (inactive)
N/C(=N\N=C\c1ccc(Cl)cc1)N/N=C/c1ccc(Cl)cc1,,-1.59% [at 42.5 µM] (inactive)
CC(=O)S[C@@H]1CC2=CC(=O)CC[C@]2(C)[C@H]2CC[C@@]3(C)[C@@H](CC[C@@]34CCC(=O)O4)[C@H]12,,4.1% (inactive)
C/C=C1/C(=O)C[C@H]2[C@@H]3CCC4=CC(=O)CC[C@]4(C)[C@H]3CC[C@]12C,,0.825% (inactive)
C[C@]12CCC(=O)C=C1CC[C@@H]1[C@@H]2[C@@H](O)C[C@@]2(C)[C@H]1CC[C@]2(O)C(=O)COC(=O)CCC(=O)O,,1.31% [at 42.5 µM] (inactive)
CC(C)(C)CC(C)(C)c1ccc(O)c(Cc2ccc(Cl)cc2Cl)c1,29.8 µM (active),
CC[C@H]1O[C@]2(CC[C@@H]1C)C[C@@H]1C[C@@H](C/C=C(\C)C[C@@H](C)/C=C/C=C3\CO[C@@H]4[C@H](O)C(C)=C[C@@H](C(=O)O1)[C@]34O)O2,68 µM (active),
CCN(CC)CCNC(=O)c1c(C)[nH]c(/C=C2\C(=O)Nc3ccc(F)cc32)c1C,2.98 µM (active),
CCCC(c1cc(C(C)(C)C)c(O)cc1C)c1cc(C(C)(C)C)c(O)cc1C,61.9 µM (active),
[Cl][Au]([Cl])[Cl],43.3 µM (active),
CCCCCCCC[N+](CCCCCCCC)(CCCCCCCC)CCCCCCCC,12.2 µM (active),
CCCCC(CC)COP(=O)(O)OCC(CC)CCCC (stereo unspecified),,-6.13% (inactive)
Cc1[nH]nc2c1N=C(c1ccccc1Cl)c1cc([N+](=O)[O-])ccc1N2,27.3 µM (active),
O=C1CCCc2c1cc1ccc3cccc4ccc2c1c34,,5.84% (inactive)
O=c1cc(-c2ccc(O)cc2)oc2cc(O)cc(O)c12,inactive and 48.6 µM (active),
CN(C)c1ccc(C2(c3ccc(N(C)C)cc3)OC(=O)c3cc(N(C)C)ccc32)cc1,,-15.7% (inactive)
CNc1ccc(O)cc1,61 µM (active),

# Target: Progesterone receptor (Homo sapiens) (UniProt P06401)
# Sequence (P06401 whole entry, looked up): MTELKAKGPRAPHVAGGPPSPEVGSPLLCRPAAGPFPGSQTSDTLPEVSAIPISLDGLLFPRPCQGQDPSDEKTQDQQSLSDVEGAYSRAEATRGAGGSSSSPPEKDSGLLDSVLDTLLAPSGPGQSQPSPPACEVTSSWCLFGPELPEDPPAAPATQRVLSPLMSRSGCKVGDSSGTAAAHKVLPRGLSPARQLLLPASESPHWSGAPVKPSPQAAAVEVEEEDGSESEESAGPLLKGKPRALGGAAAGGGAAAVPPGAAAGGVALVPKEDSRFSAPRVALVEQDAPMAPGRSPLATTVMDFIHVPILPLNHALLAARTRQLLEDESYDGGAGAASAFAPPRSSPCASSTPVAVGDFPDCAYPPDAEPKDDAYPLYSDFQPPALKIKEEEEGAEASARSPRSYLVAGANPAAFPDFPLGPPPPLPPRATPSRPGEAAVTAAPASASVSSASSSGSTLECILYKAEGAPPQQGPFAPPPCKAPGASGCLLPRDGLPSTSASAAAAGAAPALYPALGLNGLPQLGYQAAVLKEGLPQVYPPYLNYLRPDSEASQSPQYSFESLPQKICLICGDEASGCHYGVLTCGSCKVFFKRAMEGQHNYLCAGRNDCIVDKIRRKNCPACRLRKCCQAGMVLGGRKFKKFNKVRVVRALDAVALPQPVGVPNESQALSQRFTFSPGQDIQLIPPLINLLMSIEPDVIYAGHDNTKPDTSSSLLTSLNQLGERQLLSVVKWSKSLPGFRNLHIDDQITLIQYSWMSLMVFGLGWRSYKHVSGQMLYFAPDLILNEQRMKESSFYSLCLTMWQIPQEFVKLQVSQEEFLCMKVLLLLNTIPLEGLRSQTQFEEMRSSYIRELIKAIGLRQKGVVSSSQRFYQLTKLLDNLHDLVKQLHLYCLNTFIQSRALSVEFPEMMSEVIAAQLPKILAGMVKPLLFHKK
# Test: qHTS assay to identify small molecule agonists of the progesterone receptor (PR) signaling pathway (AID 1346784; calls by dose curve; note: nearly all actives have a fitted effect of over 30% in size)
# Settings: PR-UAS-bla HEK293T, beta-lactamase FRET ratio, 16 h; series mostly up to 92.4 µM; activation: at the top concentration
# Outline: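 Compounds were tested for PR agonism in HEK 293T cells bearing a beta-lactamase gene under UAS control. Treatment lasted 16 hr at 37C; signal came from fluorescence of a FRET substrate.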
Compound,activation,Potency
CC(NN)c1ccccc1 (stereo unspecified),-0.517% [at 19 µM] (inactive),
O=C(N/N=C/c1ccccc1O)c1ccncc1,13.4% [at 42.5 µM] (inactive),
CCN(Cc1cccnc1)C(=O)c1cccc(Cl)c1[C@]1(C)C(=O)N(Cc2ccc(OC)cc2OC)c2ccc(Cl)cc21,3.62% (inactive),
Cc1ccc(O)c(C(C)(C)C)c1,,inactive
CCCCCCCCCCC=O,-0.0473% (inactive),
CCCCCCCCOc1ccccc1C(=O)Nc1ccc(C(=O)OCC[N+](C)(CC)CC)cc1,5.36% [at 42.5 µM] (inactive),
Cc1onc(-c2c(Cl)cccc2Cl)c1C(=O)N[C@@H]1C(=O)N2[C@@H]1SC(C)(C)[C@@H]2C(=O)O,-8.14% [at 42.5 µM] (inactive),
NNc1nc(-c2ccccc2)cs1,-1.89% (inactive),
CCCCCCCCS(=O)C(C)Cc1ccc2c(c1)OCO2 (stereo unspecified),-8.98% (inactive),
Clc1ccc(C(Cn2ccnc2)OCc2ccc(Sc3ccccc3)cc2)c(Cl)c1 (stereo unspecified),-5.01% [at 42.5 µM] (inactive),
N=C1C=CC(=C(c2ccc(N)cc2)c2ccc(N)cc2)C=C1,23.2% (inactive),
NC(=O)NS(=O)(=O)c1ccc(N)cc1,2.14% [at 42.5 µM] (inactive),
O=C(Oc1ccccc1)c1ccccc1C(=O)Oc1ccccc1,-0.355% (inactive),
CCC1=C[C@@H]2CN(C1)Cc1c([nH]c3ccccc13)[C@@](C(=O)OC)(c1cc3c(cc1OC)N(C)[C@H]1[C@@](O)(C(=O)OC)[C@H](OC(C)=O)[C@]4(CC)C=CCN5CC[C@]31[C@@H]54)C2,-7.76% [at 42.5 µM] (inactive),
Cc1onc(-c2ccccc2Cl)c1C(=O)N[C@@H]1C(=O)N2[C@@H]1SC(C)(C)[C@@H]2C(=O)O,-9.6% [at 42.5 µM] (inactive),
O=C(O)c1cc(O)c2c(c1)C(=O)c1cccc(O)c1C2=O,3.18% (inactive),
CC(C)(C)CC(C)(C)c1ccc(OCCOCC[N+](C)(C)Cc2ccccc2)cc1,3.93% [at 42.5 µM] (inactive),

# Target: Progesterone receptor (Homo sapiens) (UniProt P06401)
# Test: qHTS assay to identify small molecule antagonists of the progesterone receptor (PR) signaling pathway (AID 1346795; active = well fitted inhibition curve with a large enough effect in the signal ratio in the repeat runs, not every such curve was filed as active; the % refers to the signal ratio; note: potency is the fitted concentration of half-maximal effect)
# Settings: PR-UAS-bla HEK293T, beta-lactamase FRET ratio, 16 h; series mostly up to 92.4 µM; activity change, negative = inhibition: at the top concentration
# Outline: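 In HEK293T cells bearing the PR-UAS-bla reporter, compound effects on promegestone-driven (1 nM) beta-lactamase expression are assessed after 16 hr using a fluorescent FRET substrate incubated 2 hr at room temperature.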
Compound,"activity change, negative = inhibition",Potency
CC(NN)c1ccccc1 (stereo unspecified),-2.01% [at 18.9 µM] (inactive),
O=C(N/N=C/c1ccccc1O)c1ccncc1,,10.6 µM (active)
CCN(Cc1cccnc1)C(=O)c1cccc(Cl)c1[C@]1(C)C(=O)N(Cc2ccc(OC)cc2OC)c2ccc(Cl)cc21,,16.1 µM (active)
Cc1ccc(O)c(C(C)(C)C)c1,,inactive
CCCCCCCCCCC=O,-5.93% (inactive),
CCCCCCCCOc1ccccc1C(=O)Nc1ccc(C(=O)OCC[N+](C)(CC)CC)cc1,6.12% [at 42.5 µM] (inactive),
Cc1onc(-c2c(Cl)cccc2Cl)c1C(=O)N[C@@H]1C(=O)N2[C@@H]1SC(C)(C)[C@@H]2C(=O)O,-8.62% [at 42.5 µM] (inactive),
NNc1nc(-c2ccccc2)cs1,,19.9 µM (active)
CCCCCCCCS(=O)C(C)Cc1ccc2c(c1)OCO2 (stereo unspecified),,44.1 µM (active)
Clc1ccc(C(Cn2ccnc2)OCc2ccc(Sc3ccccc3)cc2)c(Cl)c1 (stereo unspecified),,29.8 µM (active)
N=C1C=CC(=C(c2ccc(N)cc2)c2ccc(N)cc2)C=C1,15% (inactive),
NC(=O)NS(=O)(=O)c1ccc(N)cc1,5.55% [at 42.5 µM] (inactive),
O=C(Oc1ccccc1)c1ccccc1C(=O)Oc1ccccc1,,24.3 µM (active)
CCC1=C[C@@H]2CN(C1)Cc1c([nH]c3ccccc13)[C@@](C(=O)OC)(c1cc3c(cc1OC)N(C)[C@H]1[C@@](O)(C(=O)OC)[C@H](OC(C)=O)[C@]4(CC)C=CCN5CC[C@]31[C@@H]54)C2,,0.944 µM (active)
Cc1onc(-c2ccccc2Cl)c1C(=O)N[C@@H]1C(=O)N2[C@@H]1SC(C)(C)[C@@H]2C(=O)O,0.998% [at 42.5 µM] (inactive),
